According to PubChem BioAssay AID1159580 (chemical genetic matrix, 2015):
Values joined by “and” are separate entries in the source; they are usually repeats but may differ in a detail not shown here. Equal values may be shown once. Hit rate of the full screen: of about 5,500 compounds, about 2,000 (36%) were called active. Another 18% or so got no clear call; they are omitted. Rule as the data show it: active = normalized growth mostly below about 0.91 (no sharp cut-off); inconclusive = no clear call, values can overlap the other calls; inactive = mostly above about 0.92. The list shows a part of the results.

Assay: chemical genetic growth profiling, strain panel (AID 1159580);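 also: tested at 20 µM; growth read once vehicle control cultures reached saturation at 30 °C; 1 = growth at the plate median or of vehicle wells; lower values mean less growth of the strain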
Conditions: S. cerevisiae deletion strains, growth OD

Measured: normalized growth

CC(=O)N[C@@H](CCC(=O)O)C(=O)O
inactive: locus YAL021C, strain ccr4, stronger effect = lower value 1.03 | locus YAL026C, strain drs2, stronger effect = lower value 1.03 | locus YAL030W, strain snc1, stronger effect = lower value 1.01 | locus YBL061C, strain skt5, stronger effect = lower value 1.03 | locus YBR009C, strain hhf1, stronger effect = lower value 0.994 | locus YBR021W, strain FUR4, stronger effect = lower value 1.01 | locus YBR023C, strain chs3, stronger effect = lower value 1.03 | locus YBR171W, strain sec66, stronger effect = lower value 1.03 | locus YBR229C, strain ROT2, stronger effect = lower value 1 | locus YBR231C, strain swc5, stronger effect = lower value 1.02 | locus YBR279W, strain paf1, stronger effect = lower value 1.02 | locus YCL011C, strain gbp2, stronger effect = lower value 1.02 | locus YCL016C, strain dcc1, stronger effect = lower value 1.03 | locus YCL029C, strain bik1, stronger effect = lower value 1.02 | locus YCL069W, strain vba3, stronger effect = lower value 1.02 | locus YCR088W, strain abp1, stronger effect = lower value 1.02 | locus YDL005C, strain med2, stronger effect = lower value 1.02 | locus YDL035C, strain GPR1, stronger effect = lower value 1.01 | locus YDL040C, strain nat1, stronger effect = lower value 1.01 | locus YDL074C, strain BRE1, stronger effect = lower value 1.02 | locus YDL101C, strain DUN1, stronger effect = lower value 1.01 | locus YDL134C, strain PPH21, stronger effect = lower value 1.01 | locus YDL185W, strain tfp1, stronger effect = lower value 1 | locus YDL192W, strain arf1, stronger effect = lower value 1.01 | locus YDR001C, strain nth1, stronger effect = lower value 1.02 | locus YDR069C, strain doa4, stronger effect = lower value 1.03 | locus YDR101C, strain arx1, stronger effect = lower value 1.02 | locus YDR137W, strain rgp1, stronger effect = lower value 1.04 | locus YDR150W, strain NUM1, stronger effect = lower value 0.99 | locus YDR159W, strain sac3, stronger effect = lower value 1.01 | locus YDR162C, strain NBP2, stronger effect = lower value 1.01 | locus YDR195W, strain ref2 1.02 | locus YDR297W, strain sur2, stronger effect = lower value 1.02 | locus YDR318W, strain mcm21, stronger effect = lower value 1.03 | locus YDR334W, strain swr1, stronger effect = lower value 1.02 | locus YDR335W, strain msn5, stronger effect = lower value 1.02 | locus YDR388W, stronger effect = lower value 1.01 | locus YDR392W, strain spt3, stronger effect = lower value 1.05 | locus YDR502C, strain sam2, stronger effect = lower value 1.01 | locus YEL003W, strain gim4, stronger effect = lower value 1.01 | locus YEL037C, strain rad23, stronger effect = lower value 1.02 | locus YEL061C, strain CIN8 (second series), stronger effect = lower value 1.02 | locus YEL061C, strain CIN8, stronger effect = lower value 1.01 | locus YER015W, strain faa2, stronger effect = lower value 1.02 | locus YER016W, strain bim1, stronger effect = lower value 1.03 | locus YER110C, stronger effect = lower value 1.01 | locus YER111C, strain swi4, stronger effect = lower value 1.02 | locus YER155C, strain BEM2 (second series), stronger effect = lower value 1.01 | locus YER155C, strain BEM2, stronger effect = lower value 1.01 | locus YER167W, strain BCK2, stronger effect = lower value 1.01 | locus YFR010W, strain ubp6, stronger effect = lower value 1.01 | locus YGL078C, strain dbp3, stronger effect = lower value 0.996 | locus YGL086W, strain mad1, stronger effect = lower value 0.986 | locus YGL167C, strain pmr1, stronger effect = lower value 1.02 | locus YGL173C, strain kem1, stronger effect = lower value 1.01 | locus YGL227W, strain vid30, stronger effect = lower value 1.02 | locus YGL240W, strain doc1, stronger effect = lower value 1.01 | locus YGL248W, strain PDE1, stronger effect = lower value 1 | locus YGL253W, strain hxk2, stronger effect = lower value 1.04 | locus YGR078C, strain PAC10, stronger effect = lower value 0.999 | locus YGR135W, strain pre9, stronger effect = lower value 1.01 | locus YGR252W, strain gcn5, stronger effect = lower value 0.974 | locus YHR013C, strain ard1, stronger effect = lower value 1.06 | locus YHR027C, strain rpn1, stronger effect = lower value 1.02 | locus YHR030C, strain SLT2, stronger effect = lower value 1 and 0.981 | locus YHR079C, strain IRE1 (second series), stronger effect = lower value 1.02 | locus YHR079C, strain IRE1, stronger effect = lower value 0.981 | locus YHR094C, strain hxt1, stronger effect = lower value 1.01 | locus YHR129C, strain ARP1, stronger effect = lower value 1 | locus YHR142W, strain chs7, stronger effect = lower value 1.05 | locus YHR200W, strain rpn10, stronger effect = lower value 1 | locus YIL066C, strain RNR3, stronger effect = lower value 1.01 | locus YIL073C, strain SPO22, stronger effect = lower value 1.06 | locus YIL125W, strain kgd1, stronger effect = lower value 1 | locus YIR030C, strain dcg1, stronger effect = lower value 1.01 | locus YJL092W, strain hpr5, stronger effect = lower value 1.02 | locus YJL095W, strain BCK1 (second series), stronger effect = lower value 1.03 | locus YJL095W, strain BCK1, stronger effect = lower value 1.01 and 0.983 | locus YJL115W, strain asf1, stronger effect = lower value 1.01 | locus YJL129C, strain trk1, stronger effect = lower value 1.04 | locus YJL134W, strain LCB3, stronger effect = lower value 1.01 | locus YJL154C, strain vps35, stronger effect = lower value 1.02 | locus YJL164C, strain tpk1, stronger effect = lower value 1.01 | locus YJL166W, strain qcr8, stronger effect = lower value 1 | locus YJL168C, strain set2, stronger effect = lower value 1.01 | locus YJL187C, strain SWE1 (second series), stronger effect = lower value 1.01 | locus YJL187C, strain SWE1, stronger effect = lower value 1.03 | locus YJR043C, strain POL32, stronger effect = lower value 0.999 | locus YJR066W, strain TOR1, stronger effect = lower value 0.909
